# Experiments:
# Assay in all cases: DAPPL (digital affinity profiling via proximity ligation, sequencing); 10 mM Tris-HCl pH 7.5, 50 mM NaCl, 1 mM DTT, 4% glycerol, room temperature, 30 min; GST-TFs on glutathione beads, 16-mer random dsDNA library, 0.1% formaldehyde crosslink after washing; high values mean tight binding
# Conditions in all cases: protein: recombinant; tags: N-terminal GST; dsDNA, one strand shown
# FLI1 = molecular target: T1, FLI1 (Homo sapiens, UniProt Q01543 1-452)
# T1 sequence: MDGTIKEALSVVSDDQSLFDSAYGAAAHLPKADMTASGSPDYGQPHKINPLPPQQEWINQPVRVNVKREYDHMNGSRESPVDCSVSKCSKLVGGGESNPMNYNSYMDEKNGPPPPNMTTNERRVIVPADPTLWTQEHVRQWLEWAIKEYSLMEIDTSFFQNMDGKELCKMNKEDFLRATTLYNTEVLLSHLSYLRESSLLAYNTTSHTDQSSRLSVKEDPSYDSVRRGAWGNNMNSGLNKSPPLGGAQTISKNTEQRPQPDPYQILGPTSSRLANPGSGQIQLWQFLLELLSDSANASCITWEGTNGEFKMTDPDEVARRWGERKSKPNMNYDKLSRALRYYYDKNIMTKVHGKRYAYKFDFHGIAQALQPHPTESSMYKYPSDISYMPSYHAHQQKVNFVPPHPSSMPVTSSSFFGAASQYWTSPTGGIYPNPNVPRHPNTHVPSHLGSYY
# Procedure, shortened: (§1)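 GST fusions of human transcription factors were expressed in yeast and captured with glutathione beads. Once given DNA barcodes and pooled alongside a tag-only sample, they were incubated for 30 min at room temperature with 200 nmole of a random double-stranded 16-mer DNA library in Tris/NaCl/DTT/glycerol buffer, then washed, crosslinked (0.1% formaldehyde), proximity-ligated, PCR-amplified and sequenced on an Illumina NextSeq500. The binding signal of each hexamer is its read frequency for a factor divided by its frequency for the tag-only sample.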
# ELK1 = molecular target: T2, ELK1 (Homo sapiens, UniProt P19419 1-428)
# T2 sequence: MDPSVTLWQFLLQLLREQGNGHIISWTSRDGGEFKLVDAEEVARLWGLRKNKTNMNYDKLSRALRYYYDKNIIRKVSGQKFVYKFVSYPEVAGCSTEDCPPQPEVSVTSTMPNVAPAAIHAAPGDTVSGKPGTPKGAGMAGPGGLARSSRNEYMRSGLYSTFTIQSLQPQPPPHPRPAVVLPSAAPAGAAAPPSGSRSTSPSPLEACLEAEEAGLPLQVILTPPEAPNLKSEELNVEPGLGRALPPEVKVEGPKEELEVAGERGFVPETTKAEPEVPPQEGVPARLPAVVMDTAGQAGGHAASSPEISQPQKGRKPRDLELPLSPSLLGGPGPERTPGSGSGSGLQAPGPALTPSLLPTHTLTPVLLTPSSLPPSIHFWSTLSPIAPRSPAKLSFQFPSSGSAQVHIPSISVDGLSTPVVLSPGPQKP
# Procedure, shortened: as §1
# GABPA = molecular target: T3, GABPA (Homo sapiens, UniProt Q06546 1-454)
# T3 sequence: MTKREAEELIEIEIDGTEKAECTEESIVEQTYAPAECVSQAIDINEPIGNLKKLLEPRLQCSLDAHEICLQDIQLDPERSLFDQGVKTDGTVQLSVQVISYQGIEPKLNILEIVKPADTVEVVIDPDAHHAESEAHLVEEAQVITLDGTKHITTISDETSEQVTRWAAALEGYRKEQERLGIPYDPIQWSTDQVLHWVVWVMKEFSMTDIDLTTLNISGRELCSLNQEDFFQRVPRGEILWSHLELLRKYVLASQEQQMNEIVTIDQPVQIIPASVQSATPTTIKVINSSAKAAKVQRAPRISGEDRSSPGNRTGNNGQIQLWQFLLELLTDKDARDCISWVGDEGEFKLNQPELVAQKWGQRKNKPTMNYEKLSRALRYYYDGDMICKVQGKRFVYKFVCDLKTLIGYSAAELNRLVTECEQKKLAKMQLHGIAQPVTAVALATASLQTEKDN
# Procedure, shortened: as §1
# ERG = molecular target: T4, ERG (Homo sapiens, UniProt P11308 1-479)
# T4 sequence: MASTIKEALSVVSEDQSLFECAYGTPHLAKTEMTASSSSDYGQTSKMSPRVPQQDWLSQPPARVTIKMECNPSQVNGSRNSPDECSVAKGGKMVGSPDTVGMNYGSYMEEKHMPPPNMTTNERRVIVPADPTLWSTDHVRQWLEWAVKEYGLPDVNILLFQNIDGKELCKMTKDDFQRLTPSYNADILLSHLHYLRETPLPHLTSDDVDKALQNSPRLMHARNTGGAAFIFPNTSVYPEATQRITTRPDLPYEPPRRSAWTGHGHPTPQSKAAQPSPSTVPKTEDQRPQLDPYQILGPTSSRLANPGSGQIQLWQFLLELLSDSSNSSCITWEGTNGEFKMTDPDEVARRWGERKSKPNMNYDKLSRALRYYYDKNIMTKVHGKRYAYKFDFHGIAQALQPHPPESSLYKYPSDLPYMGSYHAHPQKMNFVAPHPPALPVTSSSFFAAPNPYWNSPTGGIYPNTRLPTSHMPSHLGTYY
# Procedure, shortened: as §1
# ELF1 = ELF1 (Homo sapiens, UniProt P32519 1-619)
# Sequence of ELF1 (P32519 whole entry): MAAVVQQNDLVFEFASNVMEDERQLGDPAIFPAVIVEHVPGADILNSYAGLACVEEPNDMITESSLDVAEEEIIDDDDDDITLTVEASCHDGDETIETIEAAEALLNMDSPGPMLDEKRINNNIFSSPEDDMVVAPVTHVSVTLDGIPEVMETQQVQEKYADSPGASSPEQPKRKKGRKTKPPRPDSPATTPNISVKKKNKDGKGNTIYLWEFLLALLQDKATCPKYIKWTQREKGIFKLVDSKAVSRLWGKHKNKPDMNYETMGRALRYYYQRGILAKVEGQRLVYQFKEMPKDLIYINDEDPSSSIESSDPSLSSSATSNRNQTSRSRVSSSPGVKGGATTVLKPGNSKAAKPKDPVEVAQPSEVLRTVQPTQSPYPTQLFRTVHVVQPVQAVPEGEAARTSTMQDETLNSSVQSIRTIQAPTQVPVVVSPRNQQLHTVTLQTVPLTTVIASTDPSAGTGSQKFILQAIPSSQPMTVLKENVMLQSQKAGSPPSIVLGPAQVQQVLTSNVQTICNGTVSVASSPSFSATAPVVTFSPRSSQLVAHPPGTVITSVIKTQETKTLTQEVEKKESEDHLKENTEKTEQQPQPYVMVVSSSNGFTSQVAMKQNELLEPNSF
# Procedure, shortened: as §1
# EHF = molecular target: T5, EHF (Homo sapiens, UniProt Q9NZC4 1-300)
# T5 sequence: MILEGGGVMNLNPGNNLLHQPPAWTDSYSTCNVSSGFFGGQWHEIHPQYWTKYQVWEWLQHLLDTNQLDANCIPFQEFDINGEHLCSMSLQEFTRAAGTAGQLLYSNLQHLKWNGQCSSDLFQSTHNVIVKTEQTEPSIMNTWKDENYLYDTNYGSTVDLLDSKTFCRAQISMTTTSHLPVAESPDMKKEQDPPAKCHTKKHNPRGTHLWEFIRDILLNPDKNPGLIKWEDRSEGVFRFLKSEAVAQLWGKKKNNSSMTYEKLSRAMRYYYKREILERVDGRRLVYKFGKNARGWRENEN
# Procedure, shortened: as §1
# SPI1 = SPI1 (Homo sapiens, UniProt P17947 1-270)
# Procedure, shortened: as §1
# SPIB = SPIB (Homo sapiens, UniProt Q01892 1-262)
# Sequence of SPIB (Q01892 whole entry): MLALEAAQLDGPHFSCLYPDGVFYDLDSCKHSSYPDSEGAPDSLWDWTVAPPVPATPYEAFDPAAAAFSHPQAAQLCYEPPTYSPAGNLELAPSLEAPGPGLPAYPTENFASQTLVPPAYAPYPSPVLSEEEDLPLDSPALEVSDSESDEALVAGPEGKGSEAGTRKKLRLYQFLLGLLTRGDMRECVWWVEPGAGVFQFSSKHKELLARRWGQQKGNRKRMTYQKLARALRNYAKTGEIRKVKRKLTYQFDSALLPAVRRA
# Procedure, shortened: as §1
# ELK3 = molecular target: T6, ELK3 (Homo sapiens, UniProt P41970 1-407)
# T6 sequence: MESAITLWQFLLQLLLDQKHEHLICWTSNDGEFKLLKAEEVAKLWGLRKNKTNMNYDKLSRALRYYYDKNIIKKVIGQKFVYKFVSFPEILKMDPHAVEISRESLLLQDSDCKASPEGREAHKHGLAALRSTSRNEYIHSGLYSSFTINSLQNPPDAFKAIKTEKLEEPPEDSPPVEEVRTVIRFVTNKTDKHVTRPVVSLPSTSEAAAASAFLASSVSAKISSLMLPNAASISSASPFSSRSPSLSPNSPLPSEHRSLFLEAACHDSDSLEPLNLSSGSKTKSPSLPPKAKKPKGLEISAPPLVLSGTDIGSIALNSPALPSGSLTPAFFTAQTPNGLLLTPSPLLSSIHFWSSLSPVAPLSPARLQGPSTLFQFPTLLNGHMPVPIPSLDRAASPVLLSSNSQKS
# Procedure, shortened: as §1
# FEV = molecular target: T7, FEV (Homo sapiens, UniProt Q99581 1-238)
# T7 sequence: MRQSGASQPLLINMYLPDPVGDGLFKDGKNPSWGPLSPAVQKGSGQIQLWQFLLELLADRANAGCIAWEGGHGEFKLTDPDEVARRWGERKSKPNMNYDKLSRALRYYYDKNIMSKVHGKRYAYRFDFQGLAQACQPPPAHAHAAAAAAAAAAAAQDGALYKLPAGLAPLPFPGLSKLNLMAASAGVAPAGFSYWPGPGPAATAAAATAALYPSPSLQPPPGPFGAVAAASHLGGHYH
# Procedure, shortened: as §1
# ETV5 = ETV5 (Homo sapiens, UniProt P41161 1-510)
# Sequence of ETV5 (P41161 whole entry): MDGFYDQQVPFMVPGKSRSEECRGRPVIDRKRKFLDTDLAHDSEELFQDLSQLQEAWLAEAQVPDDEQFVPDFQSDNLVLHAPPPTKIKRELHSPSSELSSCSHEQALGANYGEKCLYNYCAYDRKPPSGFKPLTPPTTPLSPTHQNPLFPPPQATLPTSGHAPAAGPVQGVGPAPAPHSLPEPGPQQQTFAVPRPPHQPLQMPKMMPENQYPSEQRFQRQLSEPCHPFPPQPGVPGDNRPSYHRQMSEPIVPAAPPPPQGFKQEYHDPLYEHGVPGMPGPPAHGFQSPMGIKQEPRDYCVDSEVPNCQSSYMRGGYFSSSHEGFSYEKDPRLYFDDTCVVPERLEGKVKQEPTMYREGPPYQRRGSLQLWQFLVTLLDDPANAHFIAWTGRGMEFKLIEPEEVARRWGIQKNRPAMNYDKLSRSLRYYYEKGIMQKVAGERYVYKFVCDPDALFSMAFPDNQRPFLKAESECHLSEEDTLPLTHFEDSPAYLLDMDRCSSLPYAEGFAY
# Procedure, shortened: as §1
# ELF4 = ELF4 (Homo sapiens, UniProt Q99607 1-663)
# Sequence of ELF4 (Q99607 whole entry): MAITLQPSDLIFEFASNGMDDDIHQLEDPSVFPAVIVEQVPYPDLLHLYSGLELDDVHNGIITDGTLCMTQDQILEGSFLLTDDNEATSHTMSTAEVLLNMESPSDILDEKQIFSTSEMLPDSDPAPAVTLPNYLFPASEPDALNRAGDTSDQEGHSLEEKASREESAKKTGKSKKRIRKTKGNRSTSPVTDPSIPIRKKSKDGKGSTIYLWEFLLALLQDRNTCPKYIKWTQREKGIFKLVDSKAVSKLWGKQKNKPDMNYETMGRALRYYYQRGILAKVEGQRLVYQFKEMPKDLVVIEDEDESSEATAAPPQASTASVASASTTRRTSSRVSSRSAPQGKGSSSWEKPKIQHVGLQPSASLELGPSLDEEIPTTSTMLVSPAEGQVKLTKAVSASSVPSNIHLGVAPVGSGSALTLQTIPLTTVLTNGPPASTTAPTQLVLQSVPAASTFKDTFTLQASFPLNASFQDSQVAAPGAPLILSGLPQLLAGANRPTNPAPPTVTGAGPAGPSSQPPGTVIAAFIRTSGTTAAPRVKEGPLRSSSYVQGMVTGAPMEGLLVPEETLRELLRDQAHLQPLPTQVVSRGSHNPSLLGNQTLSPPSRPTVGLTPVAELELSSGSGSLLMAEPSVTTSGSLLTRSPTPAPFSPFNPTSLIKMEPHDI
# Procedure, shortened: as §1
# ETV1 = ETV1 (Homo sapiens, UniProt P50549 1-477)
# Sequence of ETV1 (P50549 whole entry): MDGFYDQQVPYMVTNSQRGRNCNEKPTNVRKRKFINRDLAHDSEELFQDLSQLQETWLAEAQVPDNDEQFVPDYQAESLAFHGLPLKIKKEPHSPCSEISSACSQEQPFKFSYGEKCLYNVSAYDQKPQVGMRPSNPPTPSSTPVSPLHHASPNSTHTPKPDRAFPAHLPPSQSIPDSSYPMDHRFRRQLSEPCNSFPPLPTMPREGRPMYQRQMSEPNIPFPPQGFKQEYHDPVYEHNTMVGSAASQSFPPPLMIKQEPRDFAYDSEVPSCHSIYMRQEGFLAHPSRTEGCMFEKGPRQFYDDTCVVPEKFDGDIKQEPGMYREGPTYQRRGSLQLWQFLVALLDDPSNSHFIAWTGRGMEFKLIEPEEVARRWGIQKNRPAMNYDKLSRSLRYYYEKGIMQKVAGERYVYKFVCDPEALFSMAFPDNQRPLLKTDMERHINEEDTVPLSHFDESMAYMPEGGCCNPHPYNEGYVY
# Procedure, shortened: as §1
# ERF = molecular target: T8, ERF (Homo sapiens, UniProt P50548 1-548)
# T8 sequence: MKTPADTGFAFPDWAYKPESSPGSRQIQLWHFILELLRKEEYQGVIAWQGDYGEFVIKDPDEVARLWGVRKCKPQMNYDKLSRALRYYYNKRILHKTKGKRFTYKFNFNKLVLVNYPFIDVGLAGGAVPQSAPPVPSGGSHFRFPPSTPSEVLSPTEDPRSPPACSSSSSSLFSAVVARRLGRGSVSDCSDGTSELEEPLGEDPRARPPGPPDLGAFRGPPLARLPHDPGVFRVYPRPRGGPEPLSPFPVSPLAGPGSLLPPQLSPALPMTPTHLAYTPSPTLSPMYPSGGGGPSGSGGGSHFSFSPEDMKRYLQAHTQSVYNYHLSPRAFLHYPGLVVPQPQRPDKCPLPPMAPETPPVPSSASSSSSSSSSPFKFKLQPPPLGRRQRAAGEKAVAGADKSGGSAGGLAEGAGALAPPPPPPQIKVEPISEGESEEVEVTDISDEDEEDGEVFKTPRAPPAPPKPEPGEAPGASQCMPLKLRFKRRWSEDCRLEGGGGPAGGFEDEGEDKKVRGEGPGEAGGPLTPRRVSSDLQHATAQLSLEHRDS
# Procedure, shortened: as §1
# ETV3L = molecular target: T9, ETV3L (Homo sapiens, UniProt Q6ZN32 1-361)
# T9 sequence: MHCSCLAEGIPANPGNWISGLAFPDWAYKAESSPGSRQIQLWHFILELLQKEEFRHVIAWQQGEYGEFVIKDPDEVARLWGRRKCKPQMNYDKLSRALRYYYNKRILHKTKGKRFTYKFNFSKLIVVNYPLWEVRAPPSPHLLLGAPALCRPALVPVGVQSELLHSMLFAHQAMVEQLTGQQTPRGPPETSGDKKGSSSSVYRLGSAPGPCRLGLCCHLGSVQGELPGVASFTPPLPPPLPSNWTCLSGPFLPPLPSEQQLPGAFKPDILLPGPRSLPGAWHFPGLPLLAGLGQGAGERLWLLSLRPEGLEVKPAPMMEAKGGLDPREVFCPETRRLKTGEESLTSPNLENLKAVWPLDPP
# Procedure, shortened: as §1
# ETS2 = molecular target: T10, ETS2 (Homo sapiens, UniProt P15036 1-469)
# T10 sequence: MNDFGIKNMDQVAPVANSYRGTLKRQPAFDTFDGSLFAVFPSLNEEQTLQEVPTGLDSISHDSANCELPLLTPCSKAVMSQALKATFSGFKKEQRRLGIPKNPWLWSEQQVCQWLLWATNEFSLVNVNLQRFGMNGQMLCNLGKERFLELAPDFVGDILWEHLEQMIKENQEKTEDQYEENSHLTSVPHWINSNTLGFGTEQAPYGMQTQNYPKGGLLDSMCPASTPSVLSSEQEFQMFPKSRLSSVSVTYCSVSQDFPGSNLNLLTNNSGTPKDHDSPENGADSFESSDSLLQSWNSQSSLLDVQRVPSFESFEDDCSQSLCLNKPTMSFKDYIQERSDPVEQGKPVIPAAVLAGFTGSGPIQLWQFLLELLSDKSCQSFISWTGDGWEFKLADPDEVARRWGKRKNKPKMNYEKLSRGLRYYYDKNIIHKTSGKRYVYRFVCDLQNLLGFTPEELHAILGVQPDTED
# Procedure, shortened: as §1
# ELF5 = molecular target: T11, ELF5 (Homo sapiens, UniProt Q9UKW6-2 1-255)
# T11 sequence: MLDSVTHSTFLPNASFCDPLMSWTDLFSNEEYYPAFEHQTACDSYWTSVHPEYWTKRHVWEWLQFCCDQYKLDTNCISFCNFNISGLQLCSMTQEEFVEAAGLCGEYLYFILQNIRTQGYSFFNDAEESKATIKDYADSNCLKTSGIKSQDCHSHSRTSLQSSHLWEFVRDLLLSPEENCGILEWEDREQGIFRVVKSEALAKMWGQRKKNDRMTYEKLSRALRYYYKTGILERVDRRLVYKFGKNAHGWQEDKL
# Procedure, shortened: as §1
# ETV3 = molecular target: T12, ETV3 (Homo sapiens, UniProt P41162-2 1-143)
# T12 sequence: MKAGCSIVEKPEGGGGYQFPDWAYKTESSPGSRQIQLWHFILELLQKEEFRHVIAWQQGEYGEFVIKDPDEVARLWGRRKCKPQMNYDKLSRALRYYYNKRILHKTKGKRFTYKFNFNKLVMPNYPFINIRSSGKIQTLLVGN
# Procedure, shortened: as §1
# ETV6 = ETV6 (Homo sapiens, UniProt P41212 1-452)
# Sequence of ETV6 (P41212 whole entry): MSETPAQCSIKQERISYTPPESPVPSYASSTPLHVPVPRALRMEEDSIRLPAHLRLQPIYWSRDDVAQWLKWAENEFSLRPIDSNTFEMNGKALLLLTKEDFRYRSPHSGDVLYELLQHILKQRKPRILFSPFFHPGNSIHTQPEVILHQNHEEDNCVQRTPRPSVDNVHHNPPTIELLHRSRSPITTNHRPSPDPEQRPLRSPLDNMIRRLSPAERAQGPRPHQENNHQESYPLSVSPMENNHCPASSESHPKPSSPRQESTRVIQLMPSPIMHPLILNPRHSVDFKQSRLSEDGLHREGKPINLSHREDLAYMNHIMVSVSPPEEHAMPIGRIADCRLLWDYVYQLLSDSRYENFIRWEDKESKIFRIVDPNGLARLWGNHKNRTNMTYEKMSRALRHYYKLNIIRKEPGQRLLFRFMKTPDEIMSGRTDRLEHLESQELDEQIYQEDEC
# Procedure, shortened: as §1
sequence,measurement,setting,value
GTTGAC,binding signal,FLI1,"1.11 fold enrichment (6-mer frequency, TF over GST control)"
same,binding signal,ELK1,"1.03 fold enrichment (6-mer frequency, TF over GST control)"
same,binding signal,GABPA,"1.19 fold enrichment (6-mer frequency, TF over GST control)"
same,binding signal,ERG,"1.22 fold enrichment (6-mer frequency, TF over GST control)"
same,binding signal,ELF1,"1.2 fold enrichment (6-mer frequency, TF over GST control)"
same,binding signal,EHF,"1.17 fold enrichment (6-mer frequency, TF over GST control)"
same,binding signal,SPI1,"1.15 fold enrichment (6-mer frequency, TF over GST control)"
same,binding signal,SPIB,"1.22 fold enrichment (6-mer frequency, TF over GST control)"
same,binding signal,ELK3,"1.2 fold enrichment (6-mer frequency, TF over GST control)"
same,binding signal,FEV,"1.18 fold enrichment (6-mer frequency, TF over GST control)"
same,binding signal,ETV5,"1.01 fold enrichment (6-mer frequency, TF over GST control)"
same,binding signal,ELF4,"1.15 fold enrichment (6-mer frequency, TF over GST control)"
same,binding signal,ETV1,"1.06 fold enrichment (6-mer frequency, TF over GST control)"
same,binding signal,ERF,"1.43 fold enrichment (6-mer frequency, TF over GST control)"
same,binding signal,ETV3L,"1.19 fold enrichment (6-mer frequency, TF over GST control)"
same,binding signal,ETS2,"1.17 fold enrichment (6-mer frequency, TF over GST control)"
same,binding signal,ELF5,"1.07 fold enrichment (6-mer frequency, TF over GST control)"
same,binding signal,ETV3,"1.04 fold enrichment (6-mer frequency, TF over GST control)"
same,binding signal,ETV6,"1.21 fold enrichment (6-mer frequency, TF over GST control)"

# From article PMC7862700, “An all-to-all approach to the identification of sequence-specific readers for epigenetic DNA modifications on cytosine”
